The full data set covers some 7,900 targets. This sample favours those with a hit. About 0.6% of all pairs of compound and target were hits.
Assays:
Assay in all cases: log2 fold change, soluble protein after heating vs DMSO (PISA); higher = thermal stabilisation; K562 cells, 10 uM, 30 min; active = over 0.2 and 3.5 SD of the protein, either way, in both replicates (recomputed)
[1] = compound: CC[C@@H]1C(=O)N(C)c2cnc(Nc3ccc(C(=O)NC4CCN(C)CC4)cc3OC)nc2N1C1CCCC1
Method in brief: (§1)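 Aliquots of K562 cells (2×10^6 cells/mL) treated with 10 μM compound for 30 min were heated for 3 min over 48°C-58°C. After pooling and extraction in PBS with 0.5% NP-40 at 4°C, soluble protein from a 21,000xg, 90 min spin was quantified by TMTpro 16plex LC-MS/MS with channel sums equalised. Thermal stability is expressed against control samples, from duplicates, as a log2 fold change.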

volasertib = compound: CC[C@@H]1C(=O)N(C)c2cnc(Nc3ccc(C(=O)N[C@H]4CC[C@H](N5CCN(CC6CC6)CC5)CC4)cc3OC)nc2N1C(C)C [volasertib]
Method in brief: as §1

[2] = compound: CC[C@H](C)N1C=C(C2=C(C=C(C=C21)C3=CN=C(C=C3)N4CCNCC4)C(=O)NCC5=C(C=C(NC5=O)C)C)C
Method in brief: as §1

epoxomicin = compound: CC[C@H](C)[C@@H](C(=O)N[C@@H]([C@@H](C)O)C(=O)N[C@@H](CC(C)C)C(=O)[C@]1(CO1)C)NC(=O)[C@H]([C@@H](C)CC)N(C)C(=O)C [epoxomicin]
Method in brief: as §1

[3] = compound: CCn1c(C(=O)N(C2CC2)C2CC2)cc2c3c(ncn3C)c(Nc3cc(C)n(C)n3)nc21
Method in brief: as §1

[4] = compound: CCn1cc(-c2ccnc3[nH]c(-c4cccc(CN(C)C)c4)cc23)c(-c2ccc(NC(=O)N(C)C)cc2)n1
Method in brief: as §1

[5] = compound: CN(C)CC(=O)Nc1ccc2[nH]c(=O)c3ccccc3c2c1
Method in brief: as §1

rosiglitazone = compound: CN(CCOC1=CC=C(C=C1)C[C@H]2C(=O)NC(=O)S2)C3=CC=CC=N3 (racemic) [rosiglitazone]
Method in brief: as §1

[6] = compound: CN1C2=C(C3=C1C(=O)N(N=C3)CC4=CC(=CC=C4)N)SC(=C2)S(=O)C
Method in brief: as §1

[7] = compound: CN1CCC(CNc2ccc3ncc(-c4cccc(OC(F)(F)F)c4)n3n2)CC1
Method in brief: as §1

Measured: log2 fold change

SLC25A36 (UniProt Q96CQ1)
inactive: [1] -0.133 | volasertib 0.059 | [2] 0.045 | epoxomicin 0.026 | [3] -0.002 | [4] -0.135 | [5] -0.217 | rosiglitazone -0.073 | [6] 0.02 | [7] 0.046

STIM1 (UniProt Q13586)
inactive: [1] -0.116 | volasertib -0.206 | [2] 0.025 | epoxomicin 0.028 | [3] 0.004 | [4] 0.023 | [5] 0.007 | rosiglitazone 0.037 | [6] -0.047 | [7] -0.195

SLC25A4 (UniProt P12235)
inactive: [1] -0.012 | volasertib 0.06 | [2] -0.024 | epoxomicin 0.009 | [3] 0.034 | [4] 0.037 | [5] -0.053 | rosiglitazone -0.001 | [6] -0.038 | [7] -0.001

SNRPB2 (UniProt P08579)
Sequence of UniProt P08579 (P08579 whole entry, looked up): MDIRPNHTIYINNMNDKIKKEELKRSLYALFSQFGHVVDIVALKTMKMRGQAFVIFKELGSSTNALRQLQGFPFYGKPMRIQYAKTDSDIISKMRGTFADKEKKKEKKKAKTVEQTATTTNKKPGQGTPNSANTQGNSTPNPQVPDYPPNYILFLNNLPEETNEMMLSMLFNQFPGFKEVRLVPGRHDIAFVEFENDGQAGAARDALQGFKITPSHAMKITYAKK
inactive: [1] 0.176 | volasertib 0.174 | [2] -0.069 | epoxomicin -0.05 | [3] 0.025 | [4] 0.069 | [5] -0.063 | rosiglitazone -0.047 | [6] -0.008 | [7] 0.098

SPR (UniProt P35270)
active: [3] 0.412
inactive: [1] 0.02 | volasertib 0.165 | [2] 0.013 | epoxomicin -0.054 | [4] 0.073 | [5] 0.153 | rosiglitazone 0.008 | [6] -0.184 | [7] 0.012

SURF1 (UniProt Q15526)
Sequence of UniProt Q15526 (Q15526 whole entry, looked up): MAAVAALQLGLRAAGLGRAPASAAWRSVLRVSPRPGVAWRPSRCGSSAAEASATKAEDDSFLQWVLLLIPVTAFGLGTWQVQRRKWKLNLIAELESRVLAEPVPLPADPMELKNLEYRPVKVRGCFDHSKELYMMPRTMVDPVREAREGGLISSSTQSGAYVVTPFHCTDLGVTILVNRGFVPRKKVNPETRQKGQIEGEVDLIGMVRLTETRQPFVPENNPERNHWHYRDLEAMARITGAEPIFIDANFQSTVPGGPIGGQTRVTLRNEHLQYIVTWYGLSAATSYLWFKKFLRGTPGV
active: volasertib -0.274 | [7] -0.311
inactive: [1] -0.085 | [2] -0.055 | epoxomicin 0.012 | [3] -0.013 | [4] -0.059 | [5] 0.013 | rosiglitazone 0.035 | [6] -0.016

TFB2M (UniProt Q9H5Q4)
inactive: [1] -0.096 | [2] 0.049 | epoxomicin 0.071 | [3] 0 | [4] -0.002 | [5] 0.031 | rosiglitazone 0.042 | [6] -0.049 | [7] -0.179
active: volasertib -0.326

TIMM10 (UniProt P62072)
inactive: [1] 0.029 | volasertib 0.052 | [2] -0.023 | epoxomicin 0.032 | [3] 0.059 | [4] 0.006 | [5] -0.046 | rosiglitazone -0.007 | [6] -0.074 | [7] 0.14

SNX5 (UniProt Q9Y5X3)
inactive: [1] -0.136 | volasertib -0.129 | [2] 0.076 | epoxomicin 0.05 | [3] -0.026 | [4] -0.099 | [5] 0.027 | rosiglitazone 0.069 | [6] -0.001
active: [7] -0.289

ST6GAL1 (UniProt P15907)
Sequence of UniProt P15907 (P15907 whole entry, looked up): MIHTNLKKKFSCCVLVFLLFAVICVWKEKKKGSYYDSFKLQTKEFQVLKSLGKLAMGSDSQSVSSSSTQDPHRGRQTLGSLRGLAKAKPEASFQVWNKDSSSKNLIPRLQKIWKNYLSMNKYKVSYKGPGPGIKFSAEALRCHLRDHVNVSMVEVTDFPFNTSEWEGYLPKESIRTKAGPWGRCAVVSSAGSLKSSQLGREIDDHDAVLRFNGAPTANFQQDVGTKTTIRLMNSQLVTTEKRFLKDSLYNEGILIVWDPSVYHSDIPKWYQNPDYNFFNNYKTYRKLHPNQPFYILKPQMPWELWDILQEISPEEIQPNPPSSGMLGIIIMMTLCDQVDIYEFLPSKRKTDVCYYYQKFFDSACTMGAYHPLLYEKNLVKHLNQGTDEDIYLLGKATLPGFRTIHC
inactive: volasertib -0.257 | [2] 0.003 | epoxomicin -0.066 | [3] 0.019 | [4] 0.01 | [5] 0.041 | rosiglitazone 0.058 | [6] -0.057 | [7] -0.149
active: [1] -0.221

SUN2 (UniProt Q9UH99)
inactive: [1] 0.016 | volasertib -0.064 | [2] 0.01 | epoxomicin 0.045 | [3] 0.006 | [4] -0.032 | [5] -0.012 | rosiglitazone 0.033 | [6] 0.015 | [7] 0.057

SPAST (UniProt Q9UBP0)
inactive: [1] -0.128 | volasertib -0.242 | [2] 0.107 | epoxomicin 0.021 | [3] -0.077 | [4] 0.035 | [5] 0.079 | rosiglitazone 0.048 | [6] -0.046 | [7] -0.043

TBC1D10B (UniProt Q4KMP7)
Sequence of UniProt Q4KMP7 (Q4KMP7 whole entry, looked up): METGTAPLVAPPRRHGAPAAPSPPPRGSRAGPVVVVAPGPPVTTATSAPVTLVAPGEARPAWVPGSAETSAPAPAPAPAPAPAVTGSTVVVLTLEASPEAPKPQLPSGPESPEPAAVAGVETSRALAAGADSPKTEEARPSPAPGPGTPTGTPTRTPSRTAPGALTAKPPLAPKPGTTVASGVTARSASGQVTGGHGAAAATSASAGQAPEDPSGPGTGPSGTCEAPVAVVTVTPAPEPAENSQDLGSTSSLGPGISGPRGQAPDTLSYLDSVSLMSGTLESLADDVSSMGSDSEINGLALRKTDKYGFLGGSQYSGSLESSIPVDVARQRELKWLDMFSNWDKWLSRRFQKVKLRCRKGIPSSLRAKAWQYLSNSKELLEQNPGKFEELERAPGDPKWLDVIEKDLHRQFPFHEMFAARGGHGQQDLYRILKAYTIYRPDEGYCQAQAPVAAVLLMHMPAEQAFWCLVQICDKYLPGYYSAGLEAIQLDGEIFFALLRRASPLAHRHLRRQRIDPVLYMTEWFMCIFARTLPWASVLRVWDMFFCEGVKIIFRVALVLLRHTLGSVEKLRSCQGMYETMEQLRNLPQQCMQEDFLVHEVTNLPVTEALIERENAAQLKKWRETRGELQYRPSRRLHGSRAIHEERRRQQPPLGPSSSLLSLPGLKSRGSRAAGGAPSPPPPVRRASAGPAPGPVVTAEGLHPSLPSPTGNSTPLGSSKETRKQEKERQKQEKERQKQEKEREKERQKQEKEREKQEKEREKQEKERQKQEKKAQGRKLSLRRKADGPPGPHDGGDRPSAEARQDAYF
inactive: [1] -0.108 | volasertib -0.114 | [2] 0.025 | epoxomicin 0.019 | [3] 0.022 | [4] 0.004 | [5] -0.005 | rosiglitazone 0.015 | [6] -0.053 | [7] -0.185

SNRNP40 (UniProt Q96DI7)
active: [7] 0.261
inactive: [1] 0.067 | volasertib 0.059 | [2] 0.026 | epoxomicin -0.05 | [3] -0.018 | [4] -0.033 | [5] -0.012 | rosiglitazone -0.001 | [6] -0.029

SSR4 (UniProt P51571)
inactive: [1] 0.004 | volasertib -0.01 | [2] -0.004 | epoxomicin 0.029 | [3] 0.06 | [4] 0.002 | [5] -0.022 | rosiglitazone 0.015 | [6] -0.028 | [7] 0.045

SLC7A6 (UniProt Q92536)
Sequence of UniProt Q92536 (Q92536 whole entry, looked up): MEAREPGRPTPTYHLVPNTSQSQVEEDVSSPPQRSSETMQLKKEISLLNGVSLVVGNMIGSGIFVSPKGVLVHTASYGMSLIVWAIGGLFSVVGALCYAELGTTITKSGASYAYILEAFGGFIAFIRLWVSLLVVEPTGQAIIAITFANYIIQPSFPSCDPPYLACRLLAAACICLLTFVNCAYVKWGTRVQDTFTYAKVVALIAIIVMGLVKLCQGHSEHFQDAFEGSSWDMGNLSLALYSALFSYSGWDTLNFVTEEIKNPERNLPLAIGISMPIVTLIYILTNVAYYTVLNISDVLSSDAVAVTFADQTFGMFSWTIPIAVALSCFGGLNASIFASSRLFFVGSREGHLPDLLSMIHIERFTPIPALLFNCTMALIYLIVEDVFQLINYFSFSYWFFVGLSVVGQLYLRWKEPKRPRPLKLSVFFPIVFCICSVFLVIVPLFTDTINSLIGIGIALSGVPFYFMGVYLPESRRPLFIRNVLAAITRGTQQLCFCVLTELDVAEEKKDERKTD
inactive: [1] 0.048 | volasertib 0.042 | [2] -0.099 | epoxomicin 0.211 | [3] 0.014 | [4] -0.018 | [5] 0.04 | rosiglitazone 0.023 | [6] -0.036 | [7] 0.122

SUCLG1 (UniProt P53597)
Sequence of UniProt P53597 (P53597 whole entry, looked up): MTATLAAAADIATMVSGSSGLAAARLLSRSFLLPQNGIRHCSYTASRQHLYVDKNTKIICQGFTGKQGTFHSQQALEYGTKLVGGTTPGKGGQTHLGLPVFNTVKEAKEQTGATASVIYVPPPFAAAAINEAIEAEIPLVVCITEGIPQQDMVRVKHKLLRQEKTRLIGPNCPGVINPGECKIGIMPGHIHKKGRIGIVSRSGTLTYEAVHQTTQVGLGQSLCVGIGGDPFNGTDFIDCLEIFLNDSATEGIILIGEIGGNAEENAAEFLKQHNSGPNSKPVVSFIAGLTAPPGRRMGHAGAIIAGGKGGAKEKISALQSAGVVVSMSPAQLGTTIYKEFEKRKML
inactive: [1] 0.008 | volasertib -0.044 | [2] 0.063 | epoxomicin 0.031 | [3] -0.013 | [4] -0.012 | [5] -0.027 | rosiglitazone 0.037 | [6] -0.041 | [7] -0.097

TGFBRAP1 (UniProt Q8WUH2)
inactive: [1] -0.098 | volasertib -0.253 | [2] 0.128 | epoxomicin 0.048 | [3] -0.038 | [4] -0.059 | [5] 0.11 | rosiglitazone 0.097 | [6] 0.195 | [7] 0.011

STAM2 (UniProt O75886)
active: volasertib -0.297
inactive: [1] -0.039 | [2] 0.063 | epoxomicin 0.039 | [3] -0.007 | [4] -0.056 | [5] 0 | rosiglitazone 0.022 | [6] -0.033 | [7] -0.128

TIMM13 (UniProt Q9Y5L4)
Sequence of UniProt Q9Y5L4 (Q9Y5L4 whole entry, looked up): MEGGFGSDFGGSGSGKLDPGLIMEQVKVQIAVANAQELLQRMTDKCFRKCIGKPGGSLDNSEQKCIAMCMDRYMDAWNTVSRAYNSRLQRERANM
inactive: [1] 0.019 | volasertib -0.048 | [2] 0.027 | epoxomicin 0.213 | [3] 0.024 | [4] 0 | [5] -0.032 | rosiglitazone 0.029 | [6] -0.094 | [7] 0.237

SPPL2B (UniProt Q8TCT7)
inactive: [1] 0.039 | volasertib 0 | [2] -0.003 | epoxomicin -0.076 | [3] -0.004 | [4] 0.028 | [5] 0.035 | rosiglitazone -0.022 | [6] 0.033 | [7] -0.228

SLC27A4 (UniProt Q6P1M0)
Sequence of UniProt Q6P1M0 (Q6P1M0 whole entry, looked up): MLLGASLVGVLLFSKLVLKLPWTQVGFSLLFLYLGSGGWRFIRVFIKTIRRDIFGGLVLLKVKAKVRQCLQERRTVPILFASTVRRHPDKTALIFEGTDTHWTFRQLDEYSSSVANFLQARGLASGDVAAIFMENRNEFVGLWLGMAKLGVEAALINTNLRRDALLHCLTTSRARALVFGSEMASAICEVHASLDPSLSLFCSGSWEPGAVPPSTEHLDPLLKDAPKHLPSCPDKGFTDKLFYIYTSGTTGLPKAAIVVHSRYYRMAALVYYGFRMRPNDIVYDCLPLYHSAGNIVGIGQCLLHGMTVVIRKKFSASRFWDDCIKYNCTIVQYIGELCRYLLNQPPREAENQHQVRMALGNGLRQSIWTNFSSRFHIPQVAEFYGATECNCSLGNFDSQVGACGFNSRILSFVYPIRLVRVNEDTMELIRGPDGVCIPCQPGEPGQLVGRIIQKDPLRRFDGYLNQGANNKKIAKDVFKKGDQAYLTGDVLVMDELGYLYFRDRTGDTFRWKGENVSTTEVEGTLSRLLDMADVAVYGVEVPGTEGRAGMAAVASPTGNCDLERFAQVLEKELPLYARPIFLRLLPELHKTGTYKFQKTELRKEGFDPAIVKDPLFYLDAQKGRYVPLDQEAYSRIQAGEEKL
inactive: [1] -0.048 | [2] 0.03 | epoxomicin -0.064 | [3] -0.014 | [4] -0.036 | [5] 0.04 | rosiglitazone 0.066 | [6] -0.051 | [7] -0.158
active: volasertib -0.473

TGFBR1 isoform 2 (UniProt P36897)
Sequence of UniProt P36897 (P36897 whole entry, looked up): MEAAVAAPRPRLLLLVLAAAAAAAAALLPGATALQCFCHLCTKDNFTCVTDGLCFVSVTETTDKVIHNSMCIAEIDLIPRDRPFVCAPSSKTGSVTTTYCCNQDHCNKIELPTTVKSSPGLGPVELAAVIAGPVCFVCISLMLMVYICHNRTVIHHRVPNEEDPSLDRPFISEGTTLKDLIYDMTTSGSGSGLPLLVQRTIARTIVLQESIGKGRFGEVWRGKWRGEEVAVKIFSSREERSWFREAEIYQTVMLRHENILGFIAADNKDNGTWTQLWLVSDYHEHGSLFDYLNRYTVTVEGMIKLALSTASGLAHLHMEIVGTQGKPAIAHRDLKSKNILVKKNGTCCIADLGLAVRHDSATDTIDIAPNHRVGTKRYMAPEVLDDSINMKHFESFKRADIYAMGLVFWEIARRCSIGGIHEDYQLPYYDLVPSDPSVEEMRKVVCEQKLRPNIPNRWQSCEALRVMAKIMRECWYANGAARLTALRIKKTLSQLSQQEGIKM
inactive: [1] -0.041 | volasertib -0.179 | [2] -0.022 | epoxomicin 0.033 | [3] -0.049 | [4] -0.023 | [5] -0.028 | rosiglitazone 0.122 | [6] 0.021 | [7] 0.076

TCOF1 isoform 4 (UniProt Q13428)
inactive: [1] -0.018 | volasertib 0.034 | [2] -0.016 | epoxomicin -0.02 | [3] 0.013 | [4] 0.063 | [5] -0.052 | rosiglitazone -0.011 | [6] 0.019 | [7] -0.06

TK1 (UniProt P04183)
inactive: [1] 0.039 | volasertib 0.062 | [2] -0.039 | epoxomicin 0.084 | [3] -0.015 | [4] 0.001 | [5] -0.009 | rosiglitazone 0 | [6] -0.075 | [7] -0.046

STXBP5 (UniProt Q5T5C0)
Sequence of UniProt Q5T5C0 (Q5T5C0 whole entry, looked up): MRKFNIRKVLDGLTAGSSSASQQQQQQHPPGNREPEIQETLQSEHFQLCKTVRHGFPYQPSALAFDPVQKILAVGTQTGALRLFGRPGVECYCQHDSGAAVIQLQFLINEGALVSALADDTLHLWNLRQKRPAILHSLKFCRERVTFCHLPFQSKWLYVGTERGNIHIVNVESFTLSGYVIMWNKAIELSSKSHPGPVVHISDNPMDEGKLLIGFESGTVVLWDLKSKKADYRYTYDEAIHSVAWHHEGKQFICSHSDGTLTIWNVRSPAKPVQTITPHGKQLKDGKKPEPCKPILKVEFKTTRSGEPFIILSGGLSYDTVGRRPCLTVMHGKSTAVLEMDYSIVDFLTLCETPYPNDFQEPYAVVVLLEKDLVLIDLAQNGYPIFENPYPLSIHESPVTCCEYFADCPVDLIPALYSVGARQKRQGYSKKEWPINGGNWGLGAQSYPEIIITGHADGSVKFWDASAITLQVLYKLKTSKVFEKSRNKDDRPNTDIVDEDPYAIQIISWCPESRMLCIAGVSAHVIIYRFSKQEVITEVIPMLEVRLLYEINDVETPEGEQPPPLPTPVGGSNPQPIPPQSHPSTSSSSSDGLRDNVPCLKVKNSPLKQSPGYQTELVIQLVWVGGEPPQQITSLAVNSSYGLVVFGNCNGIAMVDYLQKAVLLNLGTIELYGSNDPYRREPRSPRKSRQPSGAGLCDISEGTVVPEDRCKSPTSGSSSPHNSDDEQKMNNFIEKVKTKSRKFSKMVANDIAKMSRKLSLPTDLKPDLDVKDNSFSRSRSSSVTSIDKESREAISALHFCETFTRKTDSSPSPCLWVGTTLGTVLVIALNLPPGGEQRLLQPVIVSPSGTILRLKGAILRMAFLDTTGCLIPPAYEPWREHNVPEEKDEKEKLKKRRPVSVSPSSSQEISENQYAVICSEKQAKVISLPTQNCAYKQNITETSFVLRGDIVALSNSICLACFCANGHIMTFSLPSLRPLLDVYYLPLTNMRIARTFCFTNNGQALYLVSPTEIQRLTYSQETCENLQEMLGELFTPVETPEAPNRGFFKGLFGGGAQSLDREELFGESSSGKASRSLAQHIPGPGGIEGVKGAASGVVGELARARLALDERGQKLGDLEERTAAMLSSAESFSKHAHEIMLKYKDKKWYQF
inactive: [1] -0.085 | [2] 0.021 | epoxomicin 0.151 | [3] -0.019 | [4] 0.046 | [5] 0.033 | rosiglitazone 0.007 | [6] 0.015 | [7] -0.006
active: volasertib -0.344

SPTBN4 (UniProt Q9H254)
inactive: [1] 0.051 | volasertib -0.293 | [2] -0.025 | epoxomicin -0.018 | [3] -0.065 | [4] -0.1 | [5] 0.171 | rosiglitazone 0.017 | [6] 0.011 | [7] 0.153

TFRC (UniProt P02786)
inactive: [2] -0.035 | epoxomicin -0.009 | [3] 0.051 | [4] -0.005 | [5] 0.004 | rosiglitazone -0.007 | [6] -0.033
active: [1] -0.589 | volasertib -0.417 | [7] -0.289

STX7 (UniProt O15400)
inactive: [1] -0.021 | volasertib 0.057 | [2] -0.03 | epoxomicin -0.008 | [3] 0.032 | [4] 0.094 | [5] -0.006 | rosiglitazone -0.004 | [6] 0.005 | [7] -0.116

Reference: the supplement of paper PMC10849652
